Inconclusive results are not listed. The source made the active and inactive calls. The call rests on the fitted dose curve; in most records, active means well fitted cell-killing curve with a large enough effect; inconclusive means small, poorly fitted or top-dose-only effect, or effect the other way; inactive means flat fitted curve, though single readings scatter.
Tests used:
Assay in all cases: Primary qHTS to identify gynecologic anti-cancer compounds using libraries of approved drugs and bioactive compounds (AID 1345084); further: nearly all actives have a fitted effect of over 55% in size
C33A = details: Gynecologic cancer cell panel viability, ATPlite luminescence, 48 h; series mostly up to 57.5 µM
Procedure, shortened: (§1)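 Cells, 1,000 per well, were allowed to settle for 16 h at 37 C before compound addition. Five concentrations were tested for 48 h, and viability was read by ATPlite luminescence after 15 min at room temperature.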

CAOV3 = details: Gynecologic cancer cell panel viability, ATPlite luminescence, 48 h; series mostly up to 57.5 µM
Procedure, shortened: as §1

CASKI = details: Gynecologic cancer cell panel viability, ATPlite luminescence, 48 h; series mostly up to 57.5 µM
Procedure, shortened: as §1

Es-2 = details: Gynecologic cancer cell panel viability, ATPlite luminescence, 48 h; series mostly up to 57.5 µM
Procedure, shortened: as §1

HeLa = details: Gynecologic cancer cell panel viability, ATPlite luminescence, 48 h; series mostly up to 57.5 µM
Procedure, shortened: as §1

Hek293T = details: Gynecologic cancer cell panel viability, ATPlite luminescence, 48 h, control line for the selectivity index; series mostly up to 57.5 µM
Procedure, shortened: as §1

JEG-3 = details: Gynecologic cancer cell panel viability, ATPlite luminescence, 48 h; series mostly up to 57.5 µM
Procedure, shortened: as §1

OV90 = details: Gynecologic cancer cell panel viability, ATPlite luminescence, 48 h; series mostly up to 57.5 µM
Procedure, shortened: as §1

PA-1 = details: Gynecologic cancer cell panel viability, ATPlite luminescence, 48 h; series mostly up to 57.5 µM
Procedure, shortened: as §1

SKOV3 = details: Gynecologic cancer cell panel viability, ATPlite luminescence, 48 h; series mostly up to 57.5 µM
Procedure, shortened: as §1

Tov-21-G = details: Gynecologic cancer cell panel viability, ATPlite luminescence, 48 h; series mostly up to 57.5 µM
Procedure, shortened: as §1

Tov112D = details: Gynecologic cancer cell panel viability, ATPlite luminescence, 48 h; series mostly up to 57.5 µM
Procedure, shortened: as §1
On the % scale 0 is the no-effect control and ±100 the full control effect.

C[C@@H]1N[C@H]2N(C1=O)c1ccccc1[C@@]2(O)C[C@@H]1C(=O)N[C@@H](C)c2nc3ccccc3c(=O)n21
inactive: Potency (C33A) | Potency (CAOV3) | Potency (CASKI) | Potency (Es-2) | Potency (HeLa) | Potency (Hek293T) | Potency (JEG-3) | Potency (OV90) | Potency (PA-1) | Potency (SKOV3) | Potency (Tov-21-G) | Potency (Tov112D)

CCOCCOC(=O)/C=C/c1ccc(OC)cc1
inactive: Potency (C33A) | Potency (CAOV3) | Potency (CASKI) | Potency (Es-2) | Potency (HeLa) | Potency (Hek293T) | Potency (JEG-3) | Potency (OV90) | Potency (PA-1) | Potency (SKOV3) | Potency (Tov-21-G) | Potency (Tov112D)

O=C(O)/C=C/c1cc2c(cc1O[C@@H]1O[C@H](CO)[C@@H](O)[C@H](O)[C@H]1O)OCO2
inactive: Potency (C33A) | Potency (CAOV3) | Potency (CASKI) | Potency (Es-2) | Potency (HeLa) | Potency (Hek293T) | Potency (JEG-3) | Potency (OV90) | Potency (PA-1) | Potency (SKOV3) | Potency (Tov-21-G) | Potency (Tov112D)

Cc1[nH]c2ccccc2c1CCNC(=O)c1ccccc1F
inactive: Potency (C33A) | Potency (CAOV3) | Potency (CASKI) | Potency (Es-2) | Potency (HeLa) | Potency (Hek293T) | Potency (JEG-3) | Potency (OV90) | Potency (PA-1) | Potency (SKOV3) | Potency (Tov-21-G) | Potency (Tov112D)

CC1OC(OC2C(C)OC(OC3C(O)C(CO)OC(O[C@H]4CC[C@@]5(C)C(CC[C@]6(C)C5CC=C5C7[C@@H](C)[C@H](C)CC[C@]7(C(=O)O)CC[C@]56C(=O)O)C4(C)C)C3O)C(O)C2O)C(O)C(O)C1O (stereo not given in full)
inactive: activity change, negative = cytotoxicity (C33A) -5.63% [at 11.6 µM] | activity change, negative = cytotoxicity (CAOV3) 10.5% [at 11.6 µM] | activity change, negative = cytotoxicity (CASKI) 1.59% [at 11.6 µM] | activity change, negative = cytotoxicity (Es-2) 1.92% [at 11.6 µM] | activity change, negative = cytotoxicity (HeLa) 9.15% [at 11.6 µM] | activity change, negative = cytotoxicity (Hek293T) -7.85% [at 11.6 µM] | activity change, negative = cytotoxicity (JEG-3) -5.03% [at 11.6 µM] | activity change, negative = cytotoxicity (OV90) 0.765% [at 11.6 µM] | activity change, negative = cytotoxicity (PA-1) -0.273% [at 11.6 µM] | activity change, negative = cytotoxicity (SKOV3) -6.75% [at 11.6 µM] | activity change, negative = cytotoxicity (Tov-21-G) -0.483% [at 11.6 µM] | activity change, negative = cytotoxicity (Tov112D) 2.5% [at 11.6 µM]

CC12CCC(OC3OC(CO)C(O)C(OC4OC(CO)C(O)C(O)C4O)C3O)CC1CCC1C2CCC2(C)/C(=C3/COC(=O)C3)CCC12O (stereo not given)
inactive: Potency (C33A) | Potency (CAOV3) | Potency (CASKI) | Potency (Es-2) | Potency (HeLa) | Potency (Hek293T) | Potency (JEG-3) | Potency (OV90) | Potency (PA-1) | Potency (SKOV3) | Potency (Tov-21-G)

C=C(CO[C@@H]1O[C@H](CO[C@@H]2OC[C@](O)(CO)[C@H]2O)[C@@H](O)[C@H](O)[C@H]1O)C1Cc2cc(C(C)=O)ccc2O1 (stereo not given in full)
inactive: Potency (C33A) | Potency (CAOV3) | Potency (CASKI) | Potency (Es-2) | Potency (HeLa) | Potency (Hek293T) | Potency (JEG-3) | Potency (OV90) | Potency (PA-1) | Potency (SKOV3) | Potency (Tov-21-G) | Potency (Tov112D)

O=C(/C=C/c1ccccc1)OC[C@]12O[C@H]1[C@@H](O)[C@@H]1C=CO[C@@H](O[C@@H]3O[C@H](CO)[C@@H](O)[C@H](O)[C@H]3O)[C@@H]12
inactive: Potency (C33A) | Potency (CAOV3) | Potency (CASKI) | Potency (Es-2) | Potency (HeLa) | Potency (Hek293T) | Potency (JEG-3) | Potency (OV90) | Potency (PA-1) | Potency (SKOV3) | Potency (Tov-21-G) | Potency (Tov112D)

COC(=O)c1ccccc1O[C@@H]1O[C@H](CO)[C@@H](O)[C@H](O)[C@H]1O[C@@H]1O[C@@H](C)[C@H](O)[C@@H](O)[C@H]1O
inactive: Potency (C33A) | Potency (CAOV3) | Potency (CASKI) | Potency (Es-2) | Potency (HeLa) | Potency (Hek293T) | Potency (JEG-3) | Potency (OV90) | Potency (PA-1) | Potency (SKOV3) | Potency (Tov-21-G) | Potency (Tov112D)

C[C@@H]1CN(Cc2ccccc2)C[C@H]1c1nc2c(cnn2C2CCOCC2)c(=O)[nH]1
inactive: Potency (C33A) | Potency (CAOV3) | Potency (CASKI) | Potency (Es-2) | Potency (HeLa) | Potency (Hek293T) | Potency (JEG-3) | Potency (OV90) | Potency (PA-1) | Potency (SKOV3) | Potency (Tov-21-G) | Potency (Tov112D)

CC(C)C(=O)OC[C@H]1O[C@H](O[C@H]2O[C@H](CO)[C@@H](O)[C@H](O)[C@H]2O)[C@H](O)[C@@H](O)[C@@H]1O
inactive: Potency (C33A) | Potency (CAOV3) | Potency (CASKI) | Potency (Es-2) | Potency (HeLa) | Potency (Hek293T) | Potency (JEG-3) | Potency (OV90) | Potency (PA-1) | Potency (SKOV3) | Potency (Tov-21-G) | Potency (Tov112D)

COc1cccc(C(=O)N2CCN(C(=O)COc3cccc(C)c3)CC2)c1OC
inactive: Potency (C33A) | Potency (CAOV3) | Potency (CASKI) | Potency (Es-2) | Potency (HeLa) | Potency (Hek293T) | Potency (JEG-3) | Potency (OV90) | Potency (PA-1) | Potency (SKOV3) | Potency (Tov-21-G) | Potency (Tov112D)

CC[C@@](C)(Nc1ccnc(-c2c[nH]c3ncccc23)n1)C(=O)NCC(F)(F)F
inactive: Potency (C33A) | Potency (CAOV3) | Potency (CASKI) | Potency (Es-2) | Potency (HeLa) | Potency (Hek293T) | Potency (JEG-3) | Potency (OV90) | Potency (PA-1) | Potency (SKOV3) | Potency (Tov-21-G) | Potency (Tov112D)

— PubChem BioAssay (NCATS)
